# Compound activity deposited in PubChem BioAssay by several laboratories.
# Rows were chosen to be rich in hits. Some 2.2% of all compounds tested hit in one or more screens of this group.
# aSyn 5UTR inh: MLPCN primary screen, SNCA 5' untranslated region; 300,000 compounds, 0.82% hits; alpha-synuclein 5'UTR reporter, inhibitor activity; inhibition, % (tested at 7.5 µM); in the data active means inhibition above about 60%;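 further: H4 neuroglioblastoma cells stably carrying SNCA 5'UTR luciferase fusion; 0% = DMSO wells and 100% = positive control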
# Ba/F3 V617F tox: reduced viability of JAK2V617F-dependent Ba/F3 cells, primary screen, JAK2V617F inhibitor project, cell-based, Ba/F3 EpoR-JAK2V617F, luminescence; ATP luminescence; inhibition, % at 5.6 µM; 220,000 compounds, 1.1% hits;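 active means inhibition above the campaign mean plus 3 SD over all tested compounds, cut at about 24% in these data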;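 further: cytokine-independent growth of Ba/F3 cells driven by EpoR plus mutant JAK2; 0% = DMSO-treated cells and 100% = JAK inhibitor I control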
# BaF3 parental: parental Ba/F3 cell viability inhibition, counter-screen for JAK2V617F inhibitor project, murine pro-B, CellTiter-Glo luminescence; CellTiter-Glo ATP luminescence; inhibition, % at 5.6 µM; 220,000 compounds, 1.1% hits; AID 1486, 2009;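 active means inhibition above a per-campaign cutoff, the mean inhibition of all tested compounds plus 3 SD, cut at about 27% in these data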;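 further: 0% = DMSO wells and 100% = JAK Inhibitor I control wells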
# IEC-6 tox-1: cytotoxicity in IEC-6 intestinal epithelial cells, primary screen, cytotoxicity control for KLF5 inhibitor project, cell-based, luminescence; IEC-6 cytotoxicity, luminescence viability; inhibition, % at 5 µM; 290,000 compounds, 0.78% hits; AID 1825, 2009;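 further: 0% = plate median of test compound wells and 100% = cytotoxic reference compound wells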
# APP transl inh: inhibitors of APP translation via 5'UTR reporter, primary screen, APP 5'UTR luciferase, SH-SY5Y cells. SH-SY5Y APP 5'UTR-luciferase reporter, luminescence. inhibition, % at 2 µM. 190,000 compounds, 0.82% hits. AID 1285, 2008;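 active means inhibition above a set limit, derived from the sample mean plus 3 SD, cut at about 45% in these data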
# KLF5 inh: KLF5 expression inhibitors, primary screen, DLD-1 cells, luminescence | 290,000 compounds, 0.23% hits | inhibition, % at 5 µM | DLD-1 KLF5 promoter-luciferase reporter;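 active means inhibition above a per-plate limit of that plate's mean compound inhibition plus 3 SD, cut at about 60% in these data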;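 further: 0% = DMSO wells and 100% = LY294002 at 200 µM; higher means less KLF5 promoter-driven luciferase light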
# KLF5 confirm: KLF5 expression inhibitors, confirmation, DLD-1 cells, luminescence; shares compounds with KLF5 inh; DLD-1 KLF5 promoter firefly luciferase reporter; inhibition, % at 4 µM; 610 compounds, 79% hits; AID 1834, 2009;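 active means inhibition above a set limit taken from the earlier primary screen, cut at about 63% in these data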;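 further: 0% = DMSO wells and 100% = LY294002 at 200 µM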
# IEC-6 tox-2: cytotoxicity in rat IEC-6 cells, cytotoxicity control for KLF5 inhibitor project, cell-based, luminescence, triplicate. shares compounds with KLF5 inh. IEC-6 rat intestinal cells, viability luminescence. inhibition, % at 4 µM. 610 compounds, 56% hits. AID 1905, 2009; in the data active means inhibition above about 23%;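 further: cells exposed to compounds for 48 hours before viability read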
# IEC-6 cytotox cf: cytotoxic compounds in IEC-6 epithelial cells, confirmation, cytotoxicity control, cell-based, luminescence; shares compounds with IEC-6 tox-1; IEC-6 rat intestinal epithelial viability; inhibition, % at 5 µM; 1,900 compounds, 63% hits; AID 1907, 2009;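 further: 0% = vehicle and 100% = reference cytotoxic drug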
# * marks the source's active call; other numbers are inactive results; u = inconclusive; x = no result shown. Unless noted, no stated cut-off is given here; in the data, active means inhibition above about 22%; inactive means the rest.
SMILES,aSyn 5UTR inh,Ba/F3 V617F tox,BaF3 parental,IEC-6 tox-1,APP transl inh,KLF5 inh,KLF5 confirm,IEC-6 tox-2,IEC-6 cytotox cf
Cc1cccnc1NC(=O)CCc1c[nH]c2ccccc12,-23,x,x,6,x,-55,x,x,x
CC(=O)NC(c1ccc(C)cc1)c1cc(Cl)c2cccnc2c1O (stereo not given),u,x,x,94*,x,64*,83*,69*,69*
CC(=O)C1=NN(c2ccccc2)C(c2ccc3c(c2)OCO3)N1c1ccc(N2CCOCC2)cc1 (stereo not given),-8,1,0,-4,-7,-4,x,x,x
CCn1cc(S(=O)(=O)Nc2cc(C)ccc2F)cn1,-21,x,x,-2,x,-19,x,x,x
CC(C)N1CCc2c(sc(NC(=O)c3ccc([N+](=O)[O-])o3)c2C(N)=O)C1,104*,x,x,99*,x,72*,55,90*,86*
CCN1C(=O)Nc2cccc3cccc1c23,3,x,x,x,x,x,x,x,x
COc1ccc(CC(=O)NCc2ccc(-n3cccc3)cc2)cc1OC,64*,x,x,76*,x,71*,72*,60*,58*
CC1(C)Cc2nc3sc4c(SCC(=O)O)ncnc4c3cc2CO1,47,0,-1,-3,x,27,x,x,x
COC(=O)c1c(N)sc(C(=O)NCCc2ccccc2)c1C,105*,x,x,2,x,93*,85*,-2,x
O=C(NCC1CCCCC1)c1cccc(-c2ccc(O)cc2)c1,-3,x,x,4,x,-31,x,x,x
CCOC(=O)c1[nH]c2c(c1C)C(=O)CC(c1ccco1)C2 (stereo not given),73*,87*,88*,89*,96*,83*,90*,66*,63*
COc1cccc(Cn2c(NCc3cccnc3)nc3c2c(=O)n(C)c(=O)n3C)c1,71*,91*,90*,88*,33,84*,97*,70*,81*
Cc1ccc(Cl)cc1NC(=O)[C@@H]1CCC(=O)N1C1OC(=O)c2ccccc21 (stereo not given in full),-5,x,x,-2,x,-15,x,x,x
CS(=O)(=O)Nc1ccc(C(=O)N2CC(=O)Nc3ccccc32)cc1,10,x,x,1,x,-29,x,x,x
COc1ccc(CCNC(=O)C(NS(=O)(=O)c2cccc3nsnc23)C(C)C)cc1OC (stereo not given),5,x,x,11,x,-22,x,x,x
O=C(CCC1CCCC1)NNC(=O)c1cccc(Cl)c1,-5,x,x,5,x,6,x,x,x
CN=c1scc(-c2cccs2)n1/N=C/c1ccccc1O,103*,-1,9,-13,53*,108*,95*,-6,x
COc1ccc(NC(=O)/C(Cl)=C(/Cl)S(=O)Cc2ccccc2)cn1 (stereo not given),121*,99*,102*,100*,x,96*,107*,73*,90*
O=C1CC(NS(=O)(=O)c2ccccc2)CN1c1ccc2c(c1)OCCO2 (stereo not given),3,x,x,x,x,x,x,x,x
COc1ccc(N=c2cc(-c3ccc(OC)cc3)oc3ccccc23)cc1,-32,2,5,1,3,-79,x,x,x
N#CC1=C2SCC(O)(c3ccccc3)N2C(=O)CC1c1cccs1 (stereo not given),x,74*,75*,82*,91*,72*,74*,62*,56*
CC(C)Oc1ccccc1C1CC(=O)Nc2cc3c(cc21)OCO3 (stereo not given),91*,73*,75*,84*,92*,87*,83*,64*,x
O=C(O)c1ccc(S(=O)(=O)N(Cc2ccccc2)C2CCCCC2)cc1,16,x,x,3,x,-7,x,x,x
